Test results: ChEMBL document CHEMBL3988442, “University of Dundee, Small-Polar-MMV Screening Library” (2021)
For part of these data: Potency and affinity values are given separately.

How the values were obtained:
Parameters in all cases: scale not given: direction of the effect not stated beside the values
[1] = molecular target: Protein translocase subunit SecA (Escherichia coli (strain K12)) (UniProt P10408); assay: Assay to Identify E. coli SecA ATPase Inhibitors; format: functional; conditions: 30 µM
Protein translocase subunit SecA (Escherichia coli (strain K12)), sequence (P10408 whole entry): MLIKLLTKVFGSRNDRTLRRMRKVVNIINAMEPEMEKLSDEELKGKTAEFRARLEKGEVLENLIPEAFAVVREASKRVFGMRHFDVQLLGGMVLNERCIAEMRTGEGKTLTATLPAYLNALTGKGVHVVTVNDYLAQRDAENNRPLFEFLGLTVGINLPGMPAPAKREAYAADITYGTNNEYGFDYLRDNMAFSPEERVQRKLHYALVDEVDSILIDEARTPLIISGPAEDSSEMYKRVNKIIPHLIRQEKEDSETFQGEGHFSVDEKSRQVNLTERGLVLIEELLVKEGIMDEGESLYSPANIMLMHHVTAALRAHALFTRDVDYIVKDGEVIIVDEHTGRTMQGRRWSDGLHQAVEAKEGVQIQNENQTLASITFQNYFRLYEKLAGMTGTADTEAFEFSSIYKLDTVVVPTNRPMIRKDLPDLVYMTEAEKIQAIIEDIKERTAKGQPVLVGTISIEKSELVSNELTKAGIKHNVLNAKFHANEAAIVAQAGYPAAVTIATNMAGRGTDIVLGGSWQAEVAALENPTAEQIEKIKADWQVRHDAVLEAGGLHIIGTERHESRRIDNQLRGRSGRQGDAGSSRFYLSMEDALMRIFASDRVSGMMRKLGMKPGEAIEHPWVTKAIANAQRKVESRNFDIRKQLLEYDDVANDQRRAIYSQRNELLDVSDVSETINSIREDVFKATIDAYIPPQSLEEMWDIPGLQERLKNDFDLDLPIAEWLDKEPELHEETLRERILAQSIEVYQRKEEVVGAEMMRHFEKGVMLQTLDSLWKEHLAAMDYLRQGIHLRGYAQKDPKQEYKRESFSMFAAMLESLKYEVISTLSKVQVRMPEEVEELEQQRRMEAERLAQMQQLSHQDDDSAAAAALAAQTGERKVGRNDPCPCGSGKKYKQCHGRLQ

[2] = molecular target: T1, Ubiquitin-activating enzyme e1, putative (Leishmania donovani (strain BPK282A1)) (UniProt E9BSI1); assay: Leishmania donovani Ubiquitin Activating Enzyme (LdE1); format: functional; conditions: 30 µM
T1 sequence (whole entry): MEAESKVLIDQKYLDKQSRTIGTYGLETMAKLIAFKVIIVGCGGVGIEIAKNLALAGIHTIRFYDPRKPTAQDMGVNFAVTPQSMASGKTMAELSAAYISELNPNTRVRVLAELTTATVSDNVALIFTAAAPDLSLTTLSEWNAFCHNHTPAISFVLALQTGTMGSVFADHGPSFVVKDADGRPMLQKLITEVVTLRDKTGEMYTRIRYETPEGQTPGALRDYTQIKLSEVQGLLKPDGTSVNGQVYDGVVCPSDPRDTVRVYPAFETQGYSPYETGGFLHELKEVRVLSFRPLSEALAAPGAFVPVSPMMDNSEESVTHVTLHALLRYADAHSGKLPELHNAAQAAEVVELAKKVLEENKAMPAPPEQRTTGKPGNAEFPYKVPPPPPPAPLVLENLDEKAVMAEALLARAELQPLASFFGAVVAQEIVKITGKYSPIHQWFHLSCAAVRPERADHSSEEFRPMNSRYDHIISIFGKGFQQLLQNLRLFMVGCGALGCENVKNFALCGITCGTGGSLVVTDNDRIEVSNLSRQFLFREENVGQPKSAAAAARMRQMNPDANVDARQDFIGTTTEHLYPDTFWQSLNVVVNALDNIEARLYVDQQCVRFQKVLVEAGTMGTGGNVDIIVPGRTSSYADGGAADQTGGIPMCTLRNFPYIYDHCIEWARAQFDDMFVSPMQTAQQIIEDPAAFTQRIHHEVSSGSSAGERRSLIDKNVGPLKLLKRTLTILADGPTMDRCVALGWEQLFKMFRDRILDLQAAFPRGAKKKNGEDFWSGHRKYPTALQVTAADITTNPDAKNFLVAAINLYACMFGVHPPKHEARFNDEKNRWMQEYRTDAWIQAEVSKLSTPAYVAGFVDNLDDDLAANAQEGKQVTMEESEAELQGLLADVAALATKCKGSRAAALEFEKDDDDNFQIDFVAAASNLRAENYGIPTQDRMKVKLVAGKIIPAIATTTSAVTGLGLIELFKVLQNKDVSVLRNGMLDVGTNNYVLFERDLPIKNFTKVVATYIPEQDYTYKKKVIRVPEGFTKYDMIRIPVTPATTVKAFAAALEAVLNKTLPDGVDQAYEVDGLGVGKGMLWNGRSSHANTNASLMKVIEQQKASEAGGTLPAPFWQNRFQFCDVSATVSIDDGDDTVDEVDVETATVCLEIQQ

[3] = molecular target: T2, Aspartate--tRNA(Asp/Asn) ligase (Mycobacterium tuberculosis (strain ATCC 25618 / H37Rv)) (UniProt P9WFW3); assay: Assay for Asp RNA synthetase-1 from Mycobacterium tuberculosis; format: functional; conditions: 30 µM; also: in the data most compounds retested in dose-response had high values
T2 sequence (whole entry): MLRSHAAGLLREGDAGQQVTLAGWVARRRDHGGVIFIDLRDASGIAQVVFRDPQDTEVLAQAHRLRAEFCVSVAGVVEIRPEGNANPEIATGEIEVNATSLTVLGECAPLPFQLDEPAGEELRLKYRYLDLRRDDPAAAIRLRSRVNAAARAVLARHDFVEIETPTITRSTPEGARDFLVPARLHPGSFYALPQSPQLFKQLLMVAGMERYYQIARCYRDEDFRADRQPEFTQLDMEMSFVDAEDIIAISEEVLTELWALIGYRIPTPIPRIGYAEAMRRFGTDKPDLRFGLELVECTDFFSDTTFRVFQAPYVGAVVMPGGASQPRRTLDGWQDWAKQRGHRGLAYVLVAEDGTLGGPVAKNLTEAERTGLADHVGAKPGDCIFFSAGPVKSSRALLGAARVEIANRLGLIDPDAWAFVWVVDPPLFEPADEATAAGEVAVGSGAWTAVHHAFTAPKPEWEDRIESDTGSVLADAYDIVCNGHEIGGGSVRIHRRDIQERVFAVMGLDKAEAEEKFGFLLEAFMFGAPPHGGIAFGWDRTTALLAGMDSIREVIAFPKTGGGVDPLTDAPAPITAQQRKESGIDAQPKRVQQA

[4] = molecular target: AMP-activated protein kinase, AMPK (Homo sapiens) (UniProt P54646+O43741+P54619+Q9UGJ0+Q9Y478+Q13131+Q9UGI9); assay: AMP-dependent Kinase enzyme assay. An in vitro enzyme assay that detects ADP turnover that is directly proportional to AMPK activity. This uses naive AMPK that is activated during the assay with MK-8722; format: functional; conditions: 30 µM
[5] = molecular target: Sialic acid-binding Ig-like lectin 9 (Homo sapiens) (UniProt Q9Y336); assay: Hs-Siglec9 ALPHAscreen SOP 20170721; conditions: 10 µM
Sialic acid-binding Ig-like lectin 9 (Homo sapiens), sequence (Q9Y336 whole entry): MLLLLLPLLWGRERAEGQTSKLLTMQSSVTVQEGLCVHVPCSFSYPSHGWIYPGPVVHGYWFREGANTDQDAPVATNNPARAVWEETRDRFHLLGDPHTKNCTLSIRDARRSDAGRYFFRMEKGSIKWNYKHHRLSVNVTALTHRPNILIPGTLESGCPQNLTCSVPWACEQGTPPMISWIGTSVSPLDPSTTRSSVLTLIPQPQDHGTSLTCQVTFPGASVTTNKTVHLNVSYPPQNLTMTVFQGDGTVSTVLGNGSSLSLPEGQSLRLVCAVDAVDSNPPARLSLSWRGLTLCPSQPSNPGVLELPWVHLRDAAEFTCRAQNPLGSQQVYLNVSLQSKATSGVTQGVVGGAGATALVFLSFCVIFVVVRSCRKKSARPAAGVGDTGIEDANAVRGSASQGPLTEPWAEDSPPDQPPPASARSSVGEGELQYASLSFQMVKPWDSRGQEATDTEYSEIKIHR

Trypanosoma cruzi = assay: Trypanosoma cruzi phosphomannomutase and mannose-1-phosphate guanylyltransferase assay; format: functional; conditions: 10 µM
[6] = molecular target: T3, Arginase-2, mitochondrial (Homo sapiens) (UniProt P78540); assay: in vitro enzyme assay to detect the production of urea directly proportional to the activity of Arginase II; format: functional; conditions: 33.3 µM; also: in the data most compounds retested in dose-response had high values
T3 sequence (whole entry): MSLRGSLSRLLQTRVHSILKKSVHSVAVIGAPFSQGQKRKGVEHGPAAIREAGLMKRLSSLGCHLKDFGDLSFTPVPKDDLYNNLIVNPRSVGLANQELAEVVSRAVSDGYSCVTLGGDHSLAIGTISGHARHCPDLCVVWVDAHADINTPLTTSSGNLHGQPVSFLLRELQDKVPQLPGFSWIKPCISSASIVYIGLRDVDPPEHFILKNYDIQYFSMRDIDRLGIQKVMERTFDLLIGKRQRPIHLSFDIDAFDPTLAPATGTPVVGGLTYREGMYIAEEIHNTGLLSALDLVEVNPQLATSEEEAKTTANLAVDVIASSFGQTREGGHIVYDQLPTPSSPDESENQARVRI

[7] = molecular target: T4, Proteasome subunit beta (Trypanosoma cruzi) (UniProt O96673); assay: Trypanosoma cruzi proteasome chymotrypsin-like activity (TcProtChymo) assay.; also: in the data most compounds retested in dose-response had high values; format: functional; conditions: 9.37 µM
T4 sequence (whole entry): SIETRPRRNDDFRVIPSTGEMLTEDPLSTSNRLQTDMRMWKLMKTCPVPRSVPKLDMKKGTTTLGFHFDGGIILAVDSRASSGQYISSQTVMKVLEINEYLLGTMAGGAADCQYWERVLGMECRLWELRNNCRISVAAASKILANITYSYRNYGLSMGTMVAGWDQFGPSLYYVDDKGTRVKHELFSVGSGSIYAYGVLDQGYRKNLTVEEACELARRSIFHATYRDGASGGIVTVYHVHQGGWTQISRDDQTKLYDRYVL

Homo sapiens = species: Homo sapiens; assay: To identify inhibition of the IFN signalling (Jak-Stat) pathway via expression of an eGFP reporter gene under the control of an IFN-stimulated response element (ISRE) containing MxA promoter.; format: functional; conditions: 30 µM
[8] = molecular target: Shiga toxin 2 (Escherichia coli O157:H7) (UniProt P09385+P09386); assay: E. coli 0.157:H7 Shiga Toxin SOP - stx2 screening assay; format: functional; conditions: 30 µM
[9] = molecular target: T5, Tyrosyl-tRNA synthetase, putative (Trypanosoma cruzi (strain CL Brener)) (UniProt Q4DSP6); assay: Trypanosoma cruzi tyrosyl tRNA synthetase (TcYRS) _High Tyrosine SOP; format: functional; conditions: 30 µM; also: in the data most compounds retested in dose-response had high values
T5 sequence (whole entry): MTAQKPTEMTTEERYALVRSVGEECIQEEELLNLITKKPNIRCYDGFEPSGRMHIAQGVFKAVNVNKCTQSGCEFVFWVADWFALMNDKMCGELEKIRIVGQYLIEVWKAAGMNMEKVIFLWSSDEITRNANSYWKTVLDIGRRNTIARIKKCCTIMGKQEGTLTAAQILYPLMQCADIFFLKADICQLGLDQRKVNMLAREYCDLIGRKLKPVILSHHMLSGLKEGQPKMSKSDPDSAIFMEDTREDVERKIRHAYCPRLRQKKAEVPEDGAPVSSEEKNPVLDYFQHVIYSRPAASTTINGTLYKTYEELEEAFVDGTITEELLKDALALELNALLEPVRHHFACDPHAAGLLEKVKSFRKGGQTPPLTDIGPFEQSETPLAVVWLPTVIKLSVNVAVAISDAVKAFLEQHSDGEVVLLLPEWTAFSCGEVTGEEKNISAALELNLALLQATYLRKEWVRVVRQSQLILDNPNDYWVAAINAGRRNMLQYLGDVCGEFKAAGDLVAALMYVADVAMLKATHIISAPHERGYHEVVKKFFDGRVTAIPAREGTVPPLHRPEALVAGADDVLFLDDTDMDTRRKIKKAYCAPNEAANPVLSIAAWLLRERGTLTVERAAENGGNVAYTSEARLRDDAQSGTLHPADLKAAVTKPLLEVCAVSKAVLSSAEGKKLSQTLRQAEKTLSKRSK

[10] = molecular target: T5, Tyrosyl-tRNA synthetase, putative (Trypanosoma cruzi (strain CL Brener)); assay: Trypanosoma cruzi tyrosyl tRNA synthetase (TcYRS) SOP; format: functional; conditions: 30 µM
[11] = molecular target: Chromo domain-containing protein 1 (Saccharomyces cerevisiae (strain ATCC 204508 / S288c) (Baker's yeast)) (UniProt P32657); assay: ScCHD-1 Enzyme Inhibition Assay; format: functional; conditions: 30 µM; also: in the data most compounds retested in dose-response had high values
Chromo domain-containing protein 1 (Saccharomyces cerevisiae (strain ATCC 204508 / S288c) (Baker's yeast)), sequence (P32657 whole entry, the tested form may be a part): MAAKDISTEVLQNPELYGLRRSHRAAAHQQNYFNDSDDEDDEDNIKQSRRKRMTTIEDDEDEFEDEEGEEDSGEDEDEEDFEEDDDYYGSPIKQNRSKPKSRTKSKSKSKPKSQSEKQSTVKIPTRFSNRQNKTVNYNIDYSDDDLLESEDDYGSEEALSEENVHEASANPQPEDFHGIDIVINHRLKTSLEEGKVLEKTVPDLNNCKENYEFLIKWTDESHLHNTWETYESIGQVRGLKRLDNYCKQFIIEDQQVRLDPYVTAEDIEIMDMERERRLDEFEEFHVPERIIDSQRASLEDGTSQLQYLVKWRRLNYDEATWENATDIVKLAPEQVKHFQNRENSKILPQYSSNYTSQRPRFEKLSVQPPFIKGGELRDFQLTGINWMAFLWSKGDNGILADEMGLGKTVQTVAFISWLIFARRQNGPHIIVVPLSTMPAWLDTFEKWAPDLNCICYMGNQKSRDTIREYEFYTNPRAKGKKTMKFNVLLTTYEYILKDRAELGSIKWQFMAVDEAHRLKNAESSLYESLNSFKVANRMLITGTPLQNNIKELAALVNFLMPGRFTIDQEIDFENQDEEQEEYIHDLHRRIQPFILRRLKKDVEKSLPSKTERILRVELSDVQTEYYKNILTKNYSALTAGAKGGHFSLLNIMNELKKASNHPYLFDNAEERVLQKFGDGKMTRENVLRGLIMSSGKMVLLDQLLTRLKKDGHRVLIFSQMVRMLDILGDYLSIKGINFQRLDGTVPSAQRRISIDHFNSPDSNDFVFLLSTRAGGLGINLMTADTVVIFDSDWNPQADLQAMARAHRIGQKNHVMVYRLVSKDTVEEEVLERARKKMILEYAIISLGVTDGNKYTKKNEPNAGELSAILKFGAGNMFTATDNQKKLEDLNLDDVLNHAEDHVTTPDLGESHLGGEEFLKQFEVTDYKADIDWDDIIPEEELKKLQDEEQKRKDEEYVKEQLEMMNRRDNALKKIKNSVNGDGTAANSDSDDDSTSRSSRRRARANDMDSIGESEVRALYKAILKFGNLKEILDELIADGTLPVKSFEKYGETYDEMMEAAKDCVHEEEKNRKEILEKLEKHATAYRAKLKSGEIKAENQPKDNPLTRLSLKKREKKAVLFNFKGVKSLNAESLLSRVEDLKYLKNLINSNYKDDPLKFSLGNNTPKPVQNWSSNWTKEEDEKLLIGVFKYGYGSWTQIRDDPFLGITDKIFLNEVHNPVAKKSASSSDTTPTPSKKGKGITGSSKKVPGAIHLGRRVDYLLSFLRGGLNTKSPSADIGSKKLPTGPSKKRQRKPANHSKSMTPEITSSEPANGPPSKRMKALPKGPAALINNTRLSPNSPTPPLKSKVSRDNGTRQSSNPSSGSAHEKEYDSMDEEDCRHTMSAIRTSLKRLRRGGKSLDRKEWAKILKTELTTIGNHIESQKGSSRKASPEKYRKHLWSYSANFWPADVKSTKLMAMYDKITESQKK

Row | SMILES | Percent Effect [1] | Percent Effect [2] | Percent Effect [3] | Percent Effect [4] | Percent Effect [5] | Percent Effect (Trypanosoma cruzi) | Percent Effect [6] | Percent Effect [7] | Percent Effect (Homo sapiens) | Percent Effect [8] | Percent Effect [9] | Percent Effect [10] | Percent Effect [11]
1 | Cc1nc(N(C)C)nc2c1COCC21CCN(CC2CC2)C1 (configuration not stated) | -3.83% | -8.11% | 3.96% | -0.232% | 1.53% | -5.86% | 1.25% | 7.18% | 4.17% | -14.2% | 6.93% | 6.1% | -5.03%
2 | O=C(Cc1ccc(O)c(Cl)c1)N1CCN(CC2CC2)[C@@H]2CS(=O)(=O)C[C@@H]21 | -7.75% | -1.39% | 4.65% | -2.21% | 15.8% | -1.46% | 0% | 7.54% | -5.81% | -19.1% | -2.1% | -2.56% | -1.95%
3 | O=C(CN1CCN(C(=O)Cc2ccc3c(c2)OCCO3)CC1)NC1CC1 | -0.996% | 18.2% | 3.1% | 0.741% | 0.674% | 2.06% | -2.13% | 11.8% | -0.0292% | -19.4% | 6.8% | 12.2% | -6.48%
4 | CN1CCC2(CC1)CNC(=O)c1ccccc1O2 | -3.91% | 6.76% | -2.4% | 13.4% | 4.99% | -5.34% | 0.232% | 10.3% | 1.44% | 12.6% | 6.45% | 6.49% | -6.62%
5 | Cc1ccc(N2CCO[C@H]3CN(Cc4ccncc4)C[C@H]32)nn1 | -2.06% | 2.7% | 2.28% | 3.63% | -2.84% | -2.83% | 1.59% | 19.6% | 4.04% | -5.64% | 8.65% | 10.3% | -5.13%
6 | O=C(Cc1ccccc1)N1CCN(Cc2noc(C3CC3)n2)CC1 | -1.81% | 11.4% | -2.26% | 0.817% | 1.57% | -4.62% | -3.23% | 12.9% | -5.12% | 0.476% | 7.29% | 15.2% | -22.4%
7 | O=C(NC1CCC1)[C@@H]1C[C@@H]2CCN(Cc3ccncc3)C[C@H]2O1 | -4.4% | 8% | -3.87% | 0.172% | 2.75% | 5.79% | -52.1% | 8.21% | 21.8% | 1.98% | 4.17% | 12.5% | -8.66%
8 | Cc1ccc(N2CCO[C@H]3CN(Cc4cnn(C)c4)C[C@H]32)nn1 | -2.13% | -2.7% | -2.15% | 0.154% | -4.13% | -6.55% | 4.78% | 18.4% | 0.179% | -2.36% | 6.49% | 10.3% | 2.29%
9 | O=C(Cc1csc(-c2ccco2)n1)N1CCN(CCO)CC1 | 0.294% | 1.27% | -0.16% | 8.43% | 2.75% | 0.308% | 8.39% | 5.49% | 11.1% | -23.6% | 3.12% | 5.06% | -4.16%
